Laboratory results reported in the antibiotic and cytotoxicity screens of Wong et al. (2023).
The whole screen tested about 39,000 compounds, of which about 1,500 (3.8%) were called active. This is one part of a sample in which actives are shown more often than they occur.

These molecules were tested on HSkMC (human skeletal muscle cells) (assay: cytotoxicity call (relative viability < 0.9)). Conditions: 10 µM.

Compound	cytotoxicity call
COc1ccccc1C#Cc1cnc2c(c1)C(=O)N([C@H](C)CO)C[C@@H](C)[C@@H](CN(C)S(=O)(=O)c1cn(C)cn1)O2	inactive
CN1C(=O)c2cc(NC(=O)c3cnccn3)ccc2OC[C@@H]2O[C@H](CC(=O)N[C@H]3CCN(Cc4ccccc4)C3)CC[C@@H]21	inactive
C[C@H]1CN([C@@H](C)CO)C(=O)Cc2cc(NC(=O)Nc3ccc(F)cc3)ccc2O[C@@H]1CN(C)Cc1ccc(C(F)(F)F)cc1	inactive
O=C(COC(=O)/C=C/c1cn(-c2ccccc2)nc1-c1ccc2c(c1)OCCO2)N[C@H]1CCS(=O)(=O)C1	inactive
COc1ccc(CN(C)C[C@@H]2OCCCC[C@H](C)Oc3ccc(NC(=O)Nc4cccc5ccccc45)cc3C(=O)N([C@@H](C)CO)C[C@H]2C)cc1	active
COc1cc(/C=C/C(=O)NCCCNC(=O)/C=C/c2cc(OC)c(OC)c(OC)c2)cc(OC)c1OC	inactive
COc1ccc(cc1)S(=O)(=O)N1C[C@]2(C1)CN([C@@H](CO)c1c2c2ccc(cc2n1C)OC)C(=O)CN(C)C	inactive
CCNC(=O)C[C@H]1C=C[C@@H](NC(=O)C2CC2)[C@H](CO)O1	inactive
C[C@H]1O[C@@H](O[C@H]2[C@@H](O)C[C@H](O[C@H]3[C@@H](O)C[C@H](O[C@H]4CC[C@@]5(C)[C@H](CC[C@@H]6[C@@H]5C[C@@H](O)[C@@]5(C)[C@@H](C7=CC(=O)OC7)CC[C@]65O)C4)O[C@@H]3C)O[C@@H]2C)C[C@H](O)[C@@H]1O	active
CO[C@H]1/C=C\C=C(/C)C(=O)NC2=CC(=O)C(NCCN(C)C)=C(C[C@@H](C)C[C@H](OC)[C@H](O)[C@@H](C)/C=C(\C)[C@@H]1OC(N)=O)C2=O	active
COc1ccc(CN(C)C[C@@H]2OCCCC[C@H](C)Oc3ccc(NC(=O)Nc4cccc5ccccc45)cc3C(=O)N([C@@H](C)CO)C[C@@H]2C)cc1	active
C[C@H]1CN([C@@H](C)CO)C(=O)c2c(c3ccccc3n2C)-c2ccccc2CO[C@H]1CN(C)Cc1cccc(C(F)(F)F)c1	inactive
COc1cccc(-c2ccc3c(c2)O[C@@H](CN(C)C(=O)C2CCOCC2)[C@@H](C)CN([C@@H](C)CO)S3(=O)=O)c1	inactive
Cc1noc(C)c1NC(=O)Nc1ccc2c(c1)C(=O)N([C@H](C)CO)C[C@@H](C)[C@H](CN(C)Cc1ccc(C(=O)O)cc1)OCCCC[C@@H](C)O2	inactive
Cc1sc2[nH]cnc(=S)c2c1C	inactive
C=CCC[C@@H](Cc1ccc(F)cc1)C(=O)OC[C@@H](Cc1c[nH]c2ccccc12)NC(=O)[C@@H](CC=C)CC(=O)N[C@@H](CO)Cc1ccccc1	inactive
CNC(=O)c1ccccc1N	inactive
Cc1ccc(S(=O)(=O)Nc2ccc3c(c2)CC(=O)N([C@@H](C)CO)C[C@@H](C)[C@H](CN(C)Cc2ccc(Cl)c(Cl)c2)O3)cc1	inactive
C[C@H](CO)N1C[C@H](C)[C@H](CN(C)S(=O)(=O)c2cccs2)Oc2c(NS(=O)(=O)c3cn(C)cn3)cccc2C1=O	inactive
Cc1noc(C)c1NC(=O)Nc1cccc2c1O[C@H](CN(C)Cc1ccc(C(F)(F)F)cc1)[C@@H](C)CN([C@@H](C)CO)C2=O	inactive

Compound	cytotoxicity call
COc1ccc(S(=O)(=O)N(C)C[C@H]2OCc3cnnn3CCCC(=O)N([C@@H](C)CO)C[C@@H]2C)cc1	inactive
C[C@@H]1CCCCO[C@H](CN(C)Cc2ccccc2)[C@H](C)CN([C@H](C)CO)C(=O)c2cc(NC(=O)Nc3cccc4ccccc34)ccc2O1	active
C[C@@H]1CN([C@H](C)CO)C(=O)c2cc(NC(=O)Nc3ccccc3)ccc2O[C@@H](C)CCCCO[C@H]1CN(C)Cc1ccc(C(F)(F)F)cc1	active
C[C@@H]1CN([C@@H](C)CO)C(=O)Cc2cc(NC(=O)Nc3ccc(C(F)(F)F)cc3)ccc2O[C@@H]1CN(C)C(=O)NC1CCCCC1	active
C[C@H](CO)N1C[C@H](C)[C@@H](CN(C)C)OCCCC[C@H](C)Oc2ccc(NC(=O)Nc3cccc4ccccc34)cc2C1=O	inactive
C[C@H]1CN([C@@H](C)CO)C(=O)c2c(c3ccccc3n2C)-c2ccccc2CO[C@H]1CN(C)C(=O)Nc1cccc(C(F)(F)F)c1	inactive
N#CC(c1ccccc1)(c1ccccc1)c1ccccc1Cl	inactive
CC(C)=CCC[C@](C)(O[C@@H]1O[C@H](CO[C@@H]2OC[C@@H](O)[C@H](O)[C@H]2O)[C@@H](O)[C@H](O)[C@H]1O)[C@H]1CC[C@]2(C)[C@@H]1[C@H](O)C[C@@H]1[C@@]3(C)CC[C@H](O[C@@H]4O[C@H](CO)[C@@H](O)[C@H](O)[C@H]4O)C(C)(C)[C@@H]3CC[C@]12C	inactive
COC(=O)[C@H](Cc1ccccc1)NC(=O)[C@@H](N)CC(=O)O	inactive
CCS(=O)(=O)Nc1ccc2c(c1)C(=O)N(C)[C@H]1CC[C@H](CC(=O)N3CCN(C)CC3)O[C@@H]1CO2	inactive
NC(=O)NC(=O)C[n+]1ccc(/C=N/O)cc1	inactive
C[C@@H]1CN([C@H](C)CO)C(=O)c2cc(NC(=O)Nc3cccc4ccccc34)ccc2O[C@@H]1CN(C)C(=O)Nc1ccc2c(c1)OCO2	inactive
CCCC[C@@H](C)/C=C(C)/C=C(\C)C(=O)NC1=C[C@@](O)(/C=C/C=C/C=C/C(=O)NC2C(=O)CCC2=O)[C@@H]2O[C@@H]2C1=O	active
O=C(NCc1csnn1)c1csnn1	inactive
COc1ccc(S(=O)(=O)Nc2ccc3c(c2)C(=O)N([C@@H](C)CO)C[C@H](C)[C@H](CN(C)Cc2ccncc2)O3)cc1	inactive
C[C@@H]1CN([C@H](C)CO)C(=O)CCCn2nncc2CO[C@@H]1CN(C)S(=O)(=O)c1ccc(-n2cccn2)cc1	inactive
CCNC(=S)N1CCC[C@H](C(N)=O)C1	inactive
CC1(C)[C@@H](OC(=O)CCC(=O)O)CC[C@]2(C)[C@H]3C(=O)C=C4[C@@H]5C[C@@](C)(C(=O)O)CC[C@]5(C)CC[C@@]4(C)[C@]3(C)CC[C@@H]12	inactive
Nc1ccccc1C(=O)N1CCOCC1	inactive
C[C@H](CO)N1C[C@H](C)[C@H](CN(C)Cc2ccc(Oc3ccccc3)cc2)Oc2ccc(NC(=O)Nc3ccc(F)cc3)cc2CC1=O	inactive

Compound	cytotoxicity call
C=CC[C@H](CC(=O)N(CCO)Cc1ccccc1)C(=O)N[C@@H](COC(=O)[C@@H](CC=C)CC(=O)OC(C)(C)C)Cc1c[nH]c2ccccc12	inactive
C[C@@H]1CCCCO[C@H](CN(C)C(=O)CCC(F)(F)F)[C@H](C)CN([C@@H](C)CO)C(=O)c2cc(NS(=O)(=O)c3cccs3)ccc2O1	inactive
COc1ccc(-c2oc3c(CC=C(C)C)c(OC4OC(CO)C(O)C(O)C4O)cc(O)c3c(=O)c2OC2OC(C)C(O)C(O)C2O)cc1 (stereo not given)	inactive
Cc1ccc(S(=O)(=O)Nc2ccc3c(c2)C(=O)N([C@H](C)CO)C[C@H](C)[C@H](CN(C)Cc2ccc(Cl)c(Cl)c2)O3)cc1	active
CC1(C)C=Cc2c(c3c(c4c(=O)c(-c5ccc(O)c(O)c5)coc24)OC(C)(C)CC3)O1	inactive
COc1ccc(S(=O)(=O)Nc2ccc3c(c2)C(=O)N([C@@H](C)CO)C[C@@H](C)[C@@H](CN(C)Cc2ccc(-c4ccccc4)cc2)O3)cc1	active
C[C@@H]1CN([C@@H](C)CO)C(=O)c2cc(NS(=O)(=O)c3ccc(Cl)cc3)ccc2O[C@@H](C)CCCCO[C@H]1CN(C)C(=O)C1CCCCC1	inactive
CCN1CCN(c2ccc(Nc3cc(N(C)C(=O)Nc4c(Cl)c(OC)cc(OC)c4Cl)ncn3)cc2)CC1	active
CC(C)NC(=O)N(C)C[C@H]1Oc2c(NC(=O)Nc3ccc4c(c3)OCO4)cccc2C(=O)N([C@H](C)CO)C[C@@H]1C	inactive
C[C@@H]1CN([C@H](C)CO)C(=O)c2cc(NC(=O)Nc3ccc(C(F)(F)F)cc3)ccc2O[C@@H](C)CCCCO[C@H]1CN(C)Cc1ccccc1	active
C[C@@H]1CN([C@H](C)CO)C(=O)c2cc(NC(=O)Nc3ccc4c(c3)OCO4)ccc2O[C@@H]1CN(C)Cc1ccc(C(=O)Nc2ccccc2N)cc1	inactive
C[C@H](CO)N1C[C@H](C)[C@H](CN(C)C(=O)Nc2ccc3c(c2)OCO3)Oc2ccc(NC(=O)Nc3ccc(C(F)(F)F)cc3)cc2CC1=O	inactive
C[C@H](CO)N1C[C@H](C)[C@H](CN(C)Cc2ccc(C(=O)O)cc2)Oc2ccc(NC(=O)Nc3ccc(C(F)(F)F)cc3)cc2CC1=O	inactive
COc1ccc(CN(C)C[C@H]2OCCCC[C@H](C)Oc3ccc(NC(=O)Cc4ccccc4)cc3C(=O)N([C@@H](C)CO)C[C@H]2C)cc1	inactive
C[C@H](CO)N1C[C@H](C)[C@@H](CN(C)Cc2ccc(C(=O)O)cc2)Oc2c(NC(=O)Nc3cccc4ccccc34)cccc2C1=O	inactive
CO[C@H]1CN(C)C(=O)c2ccc(NS(=O)(=O)CC(F)(F)F)cc2OC[C@@H](C)N(C(=O)NC(C)C)C[C@@H]1C	inactive
COc1ccc(NC(=O)N(C)C[C@@H]2OCCCC[C@H](C)Oc3ccc(NS(=O)(=O)c4ccc(F)cc4)cc3C(=O)N([C@H](C)CO)C[C@H]2C)cc1	inactive
COc1ccc2c3c([nH]c2c1)[C@@H](CO)N(C[C@]13CCN(CC1)C(=O)Nc1ccccc1)C(=O)Nc1ccc(cc1)F	inactive
O=C1O[C@@H](c2ccccc2)[C@@H](c2ccccc2)N2[C@@H](c3ccccc3OCCO)[C@]3(C(=O)Nc4ccc(C#CC5=CCCCC5)cc43)[C@@H](C(=O)O)[C@H]12	inactive
COc1cc(N2CCC(N(C)C)CC2)ccc1Nc1ncc(Cl)c(Nc2ccccc2P(C)(C)=O)n1	active
